Screens (PubChem BioAssay)
Compounds with a hit are over-represented: about 19% of the library has one in this group of screens.
ELG1 DNA repair: qHTS screen for small molecules that inhibit ELG1-dependent DNA repair in human embryonic kidney (HEK293T) cells expressing luciferase-tagged ELG1. HEK293T ELG1-luciferase reporter, luminescence, 16 h; DNA damage induced by 5-fluorouridine. 330,000 tested, 2.3% active. Potency, µM (doses to about 46.1 µM), usual class: inhibitors. AID 504467, 2011; also: nearly all actives have a fitted effect of over 55% in size
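Reporter activity after DNA damage by 5-fluorouridine is monitored. Compound-treated cells incubate 16 hr at 37 °C, then ONE-Glo is added for 30 min before luminescence reading.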
IL-1B inflam inh: qHTS for Inhibitors of Inflammasome Signaling: IL-1-beta AlphaLISA Primary Screen | THP-1 LPS/ATP IL-1B secretion, AlphaLISA, 16 h; active compounds read low | activity change, % at 57.5 µM | 360,000 tested, 4.7% active; in the data active = activity change below about -50%; inconclusive = mostly about -30% to -49%
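THP-1 cells pretreated 1 hr with compounds (up to 57.5 uM final), then stimulated with LPS (250 ng/mL final) plus ATP (1.25 mM final); secreted IL-1B measured by AlphaLISA after 16 hr, decreased signal indicating inhibition.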
TDP1 inh: qHTS Assay for Inhibitors of Tyrosyl-DNA Phosphodiesterase (TDP1) | Tyrosyl-DNA phosphodiesterase 1 (Homo sapiens), Q9NUW8 | recombinant TDP1, AlphaScreen DNA substrate cleavage | Potency, µM (titrated, usually from 130 µM), most hits filed as inhibitors | 350,000 tested, 0.28% active | AID 485290, 2010; also: nearly all actives have a fitted effect of over 40% in size
Target sequence (Q9NUW8 whole entry, looked up): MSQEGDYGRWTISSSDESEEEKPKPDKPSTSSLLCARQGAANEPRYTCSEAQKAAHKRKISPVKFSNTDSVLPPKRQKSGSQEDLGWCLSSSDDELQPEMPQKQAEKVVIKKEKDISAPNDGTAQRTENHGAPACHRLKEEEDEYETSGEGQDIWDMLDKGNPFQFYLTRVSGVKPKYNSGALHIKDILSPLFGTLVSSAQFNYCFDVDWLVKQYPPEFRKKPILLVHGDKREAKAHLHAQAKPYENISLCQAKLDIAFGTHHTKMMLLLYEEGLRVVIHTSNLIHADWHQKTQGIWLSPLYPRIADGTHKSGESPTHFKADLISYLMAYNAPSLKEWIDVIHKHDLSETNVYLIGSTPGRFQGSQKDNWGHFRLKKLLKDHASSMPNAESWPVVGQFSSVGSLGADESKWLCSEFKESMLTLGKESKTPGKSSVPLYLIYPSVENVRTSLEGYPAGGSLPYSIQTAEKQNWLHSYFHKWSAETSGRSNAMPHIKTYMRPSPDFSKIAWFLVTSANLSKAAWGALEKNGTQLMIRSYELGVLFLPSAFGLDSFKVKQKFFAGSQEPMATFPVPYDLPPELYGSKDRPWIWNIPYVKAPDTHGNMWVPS
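Steps: enzyme plus compound, 15 min RT; add biotin/phosphotyrosine-FITC oligonucleotide (15 nM final), react 5 min; add donor/acceptor beads (10 ug/ml final), 10 min; read AlphaScreen. Tdp1 at 1 nM final.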
TDP1 cell noCPT: qHTS for Inhibitors of human tyrosyl-DNA phosphodiesterase 1 (TDP1): qHTS in cells in absence of CPT; AID 686978, 2013; DT40 Tdp1-/- hTDP1 cells, no CPT, ATP luminescence, 48 h; Potency, µM (series often up to 46.2 µM), most hits filed as inhibitors; 420,000 tested, 15% active; also: nearly all actives have a fitted effect of over 55% in size
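Camptothecin absent (DMSO only). Human TDP1-complemented DT40 knockout cells, 400 cells/well, 37 °C for minimum 48 hr; ATP measured via CellTiter-Glo, 30 min dark incubation, luminescence.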
TDP1 cell CPT: qHTS for Inhibitors of human tyrosyl-DNA phosphodiesterase 1 (TDP1): qHTS in cells in presence of CPT. chicken DT40 Tdp1-/-;hTDP1 cells + 20 nM CPT, ATP luminescence, 48 h. Potency, µM (highest dose often 46.2 µM), most hits filed as inhibitors. 420,000 tested, 12% active. AID 686979, 2013; also: nearly all actives have a fitted effect of over 55% in size
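Cell growth measured by CellTiter-Glo luminescence after a minimum 48 h, 37 C compound exposure with 20 nM CPT in Tdp1-knockout DT40 cells stably expressing hTDP1, seeded 400/well; qHTS titration format.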
Giardia kill: Small Molecules that selectively kill Giardia lamblia: qHTS. 340,000 tested, 0.15% active. AID 540267, 2011. Giardia lamblia trophozoite viability. activity change, % at 7.66 µM, hits read low; in the data active = activity change below about -80%; inconclusive = between about -30% and that limit;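 also: parasites exposed to compound for two days anaerobically before the ATP read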
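Each well holds 100 Giardia trophozoites and compound. After two days (48 hrs) at 37 deg C in anaerobic conditions, ATP is quantified by luminescence.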
Numbers stand for hits; - = inactive; ? = inconclusive; . = not tested or not shown. Unless noted, calls follow the shape of the dose curve; as a rule, active = well fitted curve in the direction sought with a large enough effect; inconclusive = small, poorly fitted or top-dose-only effect, or another doubt; inactive = no such curve, though single readings can be large; an effect the other way counts as inactive or inconclusive.

SMILES	ELG1 DNA repair	IL-1B inflam inh	TDP1 inh	TDP1 cell noCPT	TDP1 cell CPT	Giardia kill
Cc1ccc(CC2(C)C(=O)Nc3c(Cl)cccc32)cc1 (stereo unspecified)	.	-	.	?	?	.
O=C(Nc1ncc([N+](=O)[O-])s1)c1cccc([N+](=O)[O-])c1	?	-	-	21µM	9.2µM	-93
COc1cc(-c2cnc3c(NC=O)cc(-c4cccc(C(=O)NCCN(C)C)c4)cn23)cc(OC)c1OC	.	-	.	15µM	?	.
COc1cccc(OCCNC(=O)c2cccc(OC)c2)c1	-	-	-	-	-	-
O=C1CC(c2ccco2)CC(O)=C1C=Nc1cc(Cl)ccc1Cl (stereo unspecified)	-	-	-	-	-	-
Cc1cccc(CNc2nc(-c3ccccc3CN(C)C)nc3ccccc23)c1	.	.	-	5.2µM	13µM	.
O=C1c2ccccc2C(=O)N1c1cccc(=O)[nH]1	.	.	-	.	.	.
O=C(NCCCN1CCN(c2ccccc2)CC1)c1ccc2nc(Cc3ccccc3)oc2c1	.	.	-	8.2µM	11.6µM	.
COc1ccc(NC(=O)C2(C)Cc3c(-c4ccc5c(c4)OCO5)ccnc3O2)cc1OC (stereo unspecified)	.	-	.	?	?	.
CC(C)C[C@@H](CSc1ccccc1)N1CCN(CC(C)C)CCC1=O	?	-	.	14.1µM	29.1µM	-
COC(=O)c1ccc2nc(-c3cccc(Cl)c3)c(Cc3ccccc3)n2c1	.	-	.	10.3µM	20.6µM	.
O=C(CN(c1cc(C(F)(F)F)ccc1Cl)S(=O)(=O)c1ccccc1)NCCc1ccccc1	.	.	.	20.6µM	?	.
CCOC(=O)[C@@H]1[C@H]2COc3ccc(Br)cc3[C@@H]2N2C(=O)N(c3ccc(F)cc3)C(=O)[C@@]12C	-	-	-	?	?	?
COc1ccccc1N1C(=O)c2cccc3c(N(C)CCO)ccc(c23)C1=O	-	-	-	?	8.2µM	-
S=C(Nc1cc(Cl)cc(Cl)c1)NC1CCN(Cc2ccccc2)CC1	-	-66	-	6.5µM	8.2µM	?
Cc1ccc(N2C(=O)C3CCCN3C2=S)cc1C (stereo unspecified)	-	-	.	-	?	-
Cc1cccc2[nH]c3c(N4CCN(C(=O)c5ccco5)CC4)ncnc3c12	?	?	-	18µM	?	-
COc1ccc(/C=C/C(=O)OCC(=O)Nc2ccc3[nH]c(=O)[nH]c3c2)cc1OC	-	-	-	-	-	-
Cc1c(NC(=O)COC(=O)C2(c3ccc(F)cc3)CCCC2)c(=O)n(-c2ccccc2)n1C	-	-	-	?	-	-
CCOc1ccc(-c2c(=O)n(OCc3ccc([N+](=O)[O-])cc3)c3ccccc3[n+]2[O-])cc1	-	.	-	.	.	.
CC(C)c1ccc(N(CC(=O)NCCCN2CCOCC2)S(=O)(=O)c2ccccc2)cc1	?	-	-	26µM	18µM	-
COCCCn1c(=N)c(C(=O)NC2CCCC2)cc2c(=O)n3cccc(C)c3nc21	.	.	.	23.1µM	?	.
Cc1cccc(N2CCN(C(=O)CSc3nnnn3C3CC3)CC2)c1C	?	-	-	?	?	-
CCOc1ccc(C(=O)Nc2ccc3c(c2)OCCO3)cc1[N+](=O)[O-]	-	-58	-	-	-	-
CC(C)CN1CCC(=O)N([C@H](CSc2ccc(Br)cc2)Cc2ccccc2)CC1	-	-53.3	-	18.4µM	14.6µM	-
SMILES	ELG1 DNA repair	IL-1B inflam inh	TDP1 inh	TDP1 cell noCPT	TDP1 cell CPT	Giardia kill
O=C(c1ccccc1Oc1ccccc1)N1CCN(c2ccccc2F)CC1	-	-	-	16µM	18µM	-
CC1(C(=O)NS(=O)(=O)C2CC2)CCCN(C(=O)c2ccccc2OC(F)(F)F)C1 (stereo unspecified)	.	-	.	9.2µM	?	.
Oc1c(Br)cc(Br)cc1/C=N/c1nccs1	-	-	-	18µM	?	-
CN(C)C(=O)c1ccc(-c2nc(NC3CCNCC3)c3ccccc3n2)cc1	.	.	.	-	-	.
Cc1csc(NC(=O)c2cc(C)oc2C)n1	?	-	-	-	-	-
Cc1c(CNC2CCC(C)CC2)c(C(=O)O)c(C)n1Cc1ccc(Cl)cc1 (stereo unspecified)	.	.	-	?	?	.
Cc1cc(C)c(NC(=O)CN(C2CCCCC2)C2CCCCC2)c(C)c1	-	-	-	16.4µM	23.1µM	-
COCOc1cccc(CN2CCC2(C)C(=O)Nc2ccc(C)c(O)c2)c1 (stereo unspecified)	.	-	.	18.4µM	25.9µM	.
